Experimental findings from PubChem BioAssay (NCATS) are described below.

Results filed as inconclusive are left out. Values without a mark were called inactive. The source made the active and inactive calls. Unless noted, the call rests on the fitted dose curve.

Assay [1] can be described thus: Primary qHTS for inhibitors of SARS-S pseudo-typed particle cell entry (AID 1479145). Further: nearly all actives have a fitted effect of over 45% in size. Further: potency means the concentration at half of the fitted maximal effect.
Assay [2] is described as follows: Primary qHTS for Huh7 cytotoxicity: counterscreen for inhibitors of MERS-S pseudotyped particle cell entry (AID 1479147).
A short description of assay [3]: Primary qHTS for Vero E6 cytotoxicity: counterscreen for inhibitors of SARS-S pseudo-typed particle cell entry (AID 1479150). Further: potency means the concentration at half of the fitted maximal effect.
Assay [4] is described as follows: Primary qHTS for inhibitors of MERS-S pseudo-typed particle cell entry (AID 1479149). Further: nearly all actives have a fitted effect of over 60% in size. Further: potency means the concentration at half of the fitted maximal effect.
Assay [5] in a line: Primary qHTS for inhibitors of La Crosse Virus (LACV) - induced cell death in SH-SY5Y cells (AID 1508616; active means well fitted inhibition curve with a large enough effect;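 further: top concentration of the series differs between compounds; higher means more rescue of cells from virus-induced death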). In a few lines:
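Cytopathicity rescue screen: compounds pinned onto SH-SY5Y cells, which are then infected with LACV (MOI 0.01) and held 6 days at 37C. Percent activity is scaled between infected DMSO control and uninfected DMSO control.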

Regarding `CC(=O)Nc1c(I)cc(I)c(C(=O)O)c1I`, the Potency result in assay [1], in assay [2] and in assay [3] was “inactive” throughout.
For `CC[C@H](C)C(=O)O[C@H]1C[C@H](O)C=C2C=C[C@H](C)[C@H](CC[C@@H](O)C[C@@H](O)CC(=O)O)[C@H]21`, the Potency entry in assay [2], in assay [4] and in assay [3] was “inactive” in each case.
`COc1cc(NS(C)(=O)=O)ccc1Nc1c2ccccc2nc2ccccc12`: the figures for the Potency in assay [1] and in assay [3] were 0.794 µM (active) and 25.1 µM (active), respectively.
As for `O=C(O)CCCCC1CCSS1` (stereo not given), the Potency result in assay [1], in assay [4] and in assay [3] was “inactive” throughout.
On to `Nc1cc(C(Cl)=C(Cl)Cl)c(S(N)(=O)=O)cc1S(N)(=O)=O`, for which the Potency entry in assay [1], in assay [2] and in assay [3] was “inactive” each time.
As to `c1ccc2sc(SN3CCOCC3)nc2c1`, the Potency result in assay [1], in assay [4] and in assay [3] was “inactive” each time.
`Cc1c(C(=O)O)c(O)cc2c1C(=O)c1c(O)c([C@@H]3O[C@H](CO)[C@@H](O)[C@H](O)[C@H]3O)c(O)c(O)c1C2=O`: the Potency entry in assay [2], in assay [4] and in assay [3] was “inactive” each time.
Consider `OCc1ccc(Cl)cc1Cl`, for which the Potency entry in assay [2], in assay [4] and in assay [3] was “inactive” throughout.
Take `CO[C@@]1(NC(=O)C(C(=O)O)c2ccc(O)cc2)C(=O)N2C(C(=O)O)=C(CSc3nnnn3C)CO[C@@H]21` (stereo not given in full): the Potency result in assay [1], in assay [2] and in assay [3] was “inactive” throughout.
On to `Nc1nc(N)nc(-c2cc(Cl)ccc2Cl)n1`, for which the Potency result in assay [2], in assay [4] and in assay [3] was “inactive” each time.
As to `CC(=O)Nc1ccc(CC(=O)O)cc1`, the Potency entry in assay [1], in assay [2] and in assay [3] was “inactive” throughout.
Take `Oc1ccccc1`: the Potency result in assay [2], in assay [4] and in assay [3] was “inactive” each time.
For the compound `C=CCN1CCc2nc(N)sc2CC1`, the Potency entry in assay [2], in assay [4] and in assay [3] was “inactive” throughout.
Turning to `CCCCN(CCCC)CCCOC(=O)c1ccc(N)cc1`, the Potency result in assay [1], in assay [4] and in assay [3] was “inactive” in each case.
With `CC(=O)Nc1ccc(C(=O)O)cc1`, the Potency entry in assay [1], in assay [2] and in assay [3] was “inactive” throughout.
Turning to `CCOCCn1c(C2CCN(CCc3ccc(C(C)(C)C(=O)O)cc3)CC2)nc2ccccc21`, the Potency result in assay [2], in assay [4] and in assay [3] was “inactive” throughout.
For the compound `CCn1cc(C(=O)O)c(=O)c2cnc(N3CCNCC3)nc21`, the Potency result in assay [2], in assay [4] and in assay [3] was “inactive” each time.
Consider `CC(C(=O)O)c1cccc(Oc2ccccc2)c1` (stereo not given), for which the Potency entry in assay [1], in assay [2] and in assay [3] was “inactive” throughout.
Take `CCn1cc(C(=O)O)c(=O)c2cc(F)c(N3CCNC(C)C3)c(F)c21` (stereo not given): the Potency entry in assay [1], in assay [2] and in assay [3] was “inactive” in each case.
`O=c1c(C2CC(c3ccc(-c4ccc(Br)cc4)cc3)Cc3ccccc32)c(O)sc2ccccc12` (stereo not given): the Potency in assay [1] is 25.1 µM (active). Further, in assay [2], the Potency result was “inactive”. Moreover, the compound was classed as inactive in assay [5].
Regarding `CCCc1ccc(OCC(=O)N2CCN(C(=O)COc3ccc(CCC)cc3OC)CC2)c(OC)c1`, the Potency entry in assay [1], in assay [2] and in assay [3] was “inactive” each time.
Turning to `NCC[C@H](O)C(=O)N[C@@H]1C[C@H](N)[C@@H](O[C@H]2O[C@H](CN)[C@@H](O)[C@H](O)[C@@H]2O)[C@H](O)[C@@H]1O[C@H]1O[C@H](CO)[C@@H](O)[C@H](N)[C@@H]1O`, the outcome in assay [2] and in assay [4] was “inactive [at 0.573 µM]” each time.
`CCCOC(=O)c1ccccc1`: the Potency result in assay [2], in assay [4] and in assay [3] was “inactive” throughout.
Turning to `CCc1oc2ccccc2c1C(=O)c1cc(I)c(O)c(I)c1`, the Potency entry in assay [2], in assay [4] and in assay [3] was “inactive” each time.
As for `NS(=O)(=O)c1cc(Cl)c(Cl)c(S(N)(=O)=O)c1`, the Potency result in assay [2], in assay [4] and in assay [3] was “inactive” throughout.
`CCCCC(CC)CNC(=O)CC(C)OC(=O)CCC(=O)O` (stereo not given): the Potency entry in assay [2], in assay [4] and in assay [3] was “inactive” throughout.
For `CC(C)CN(C[C@@H](OP(=O)(O)O)[C@H](Cc1ccccc1)NC(=O)O[C@H]1CCOC1)S(=O)(=O)c1ccc(N)cc1`, the Potency result in assay [2], in assay [4] and in assay [3] was “inactive” each time.
As to `CO/N=C(/C(=O)N[C@@H]1C(=O)N2C(C(=O)OCOC(=O)C(C)(C)C)=C(C)CS[C@H]12)c1csc(N)n1`, the Potency entry in assay [2], in assay [4] and in assay [3] was “inactive” in each case.
Regarding `CCCCC(CC)CN1CN(CC(CC)CCCC)CC(C)(N)C1` (stereo not given), the Potency result in assay [2], in assay [4] and in assay [3] was “inactive” in each case.
In the case of `COc1cc(C(=O)NS(=O)(=O)c2ccccc2C)ccc1Cc1cn(C)c2ccc(NC(=O)OC3CCCC3)cc12`, the Potency result in assay [2], in assay [4] and in assay [3] was “inactive” in each case.
Consider `COC(=O)CCCCC(CCSS/C(CCO)=C(\C)N(C=O)Cc1cnc(C)nc1N)SC(C)=O` (stereo not given), for which the Potency result in assay [2], in assay [4] and in assay [3] was “inactive” in each case.
For the compound `COC(=O)C1=C(C)NC(C)=C(C(=O)OCC(C)=O)C1c1ccccc1[N+](=O)[O-]` (stereo not given), the Potency entry in assay [2], in assay [4] and in assay [3] was “inactive” throughout.
For the compound `Cc1c(C)c2c(c(C)c1O)CCC(C)(COc1ccc(CC3SC(=O)NC3=O)cc1)O2` (stereo not given), the Potency entry in assay [2] and in assay [3] was “inactive” each time. Besides, the Potency in assay [4] is 25.1 µM (active).
Consider `Clc1cccc(Cl)c1NC1=NCCN1`, for which the Potency entry in assay [2], in assay [4] and in assay [3] was “inactive” each time.
As for `CCCCC[C@H](O)/C=C/[C@@H]1[C@H]2C/C(=C/CCCC(=O)O)O[C@H]2C[C@H]1O`, the Potency entry in assay [2], in assay [4] and in assay [3] was “inactive” in each case.
As to `CC(=O)[C@H]1CC[C@H]2[C@@H]3C[C@H](C)C4=CC(=O)CC[C@]4(C)[C@H]3[C@@H](O)C[C@]12C`, the Potency result in assay [2], in assay [4] and in assay [3] was “inactive” throughout.
As to `CN1C(C(=O)Nc2ccccn2)=C(O)c2sccc2S1(=O)=O`, the Potency entry in assay [2], in assay [4] and in assay [3] was “inactive” each time.
Take `C/C=C1\[C@H]2C=C(C)C[C@]1(N)c1ccc(=O)[nH]c1C2`: the Potency entry in assay [2], in assay [4] and in assay [3] was “inactive” each time.
Consider `CCCCCCNC(=O)n1cc(F)c(=O)[nH]c1=O`, for which the Potency result in assay [2] and in assay [3] was “inactive” throughout. Moreover, the Potency in assay [4] is 5.01 µM (active).
